Screen size: about 48,000 compounds; about 13,000 (27%) showed an effect of 50% or more. Some of the results follow.
System: Wolbachia pipientis
Test: Anti-Wolbachia Cell-Based Screen
Format: functional
Design: scale not given: in the data most compounds retested in dose-response had high values
Conditions: 5 µM

Structure (SMILES) | Percent Effect [%]
NC(=O)N1CCCC(C(=O)Nc2cccc(Cl)c2)C1 (stereo not given) | 3.636
O=C1OCCN1CC(=O)N1C[C@H]2CC[C@@H]1CN(C(=O)c1ccccc1)C2 | -14.7
Cc1ncc(C(=O)N2CCC(N3C[C@@H](C)O[C@@H](C)C3)CC2)c(=O)[nH]1 | -16.5
Cc1nc(-c2ccc(C(=O)O)cc2)cc(C2CCN(C(C)C)CC2)n1 | 130.3
COC(=O)c1ccoc1CN(C)Cc1cc(OC)c(OC)cc1C | 109.7
CCC(=O)Nc1cccc(OCC(=O)N(C)Cc2cc(COC)[nH]n2)c1 | -13.78
O=C(c1cn2cc(Cl)ccc2n1)N1CCC(CCn2cccn2)CC1 | 2.946
Cc1cc(C)n(C2CCCN(C(=O)CCc3nccs3)C2)n1 (stereo not given) | 95.16
CC(NC(=O)Nc1cccnc1N1CCOCC1)c1ccccn1 (stereo not given) | -6.169
O=C(Cn1ccc2ccccc21)Nc1cc(N2CCOCC2)ncn1 | -11.42
O=C(c1ccccn1)N1C[C@@H]2CC[C@H](C1)N(C(=O)CCc1cccs1)C2 | -9.254
Cc1cc(CNC(=O)Cc2cccs2)ccc1S(C)(=O)=O | -11.25
Cc1cc(NCc2cc3n(n2)CCCN(C(=O)C2CCC2)C3)nc(N)n1 | 111.3
Cc1nnc(CN(Cc2ccccc2Br)C2CC2)o1 | -0.8138
Cc1nc(CN2CCN(Cc3ccoc3)Cc3cccnc32)cs1.O=C(O)C(F)(F)F.O=C(O)C(F)(F)F.O=C(O)C(F)(F)F | 3.214
COc1ccc(-c2cccc(CC3(C(=O)O)CCOCC3)c2)cc1 | 106.8
O=C(NCC1CCOC1)c1cc(-c2ccc(F)cc2)[nH]n1 (stereo not given) | -3.417
O=C(NCCOc1ncc(Cl)cc1Cl)c1ccncc1 | -15.07
COc1ccccc1N1CC(NC(=O)Cn2cc(C)nn2)CC1=O (stereo not given) | 83.28
CC(C)c1ccn(C2(C(=O)O)CCN(c3cc(C(N)=O)ccn3)CC2)n1 | 10.23
O=C(NCc1cc(O)ncn1)C1COc2ccccc2C1 (stereo not given) | -5.183
O=C(c1cscn1)N1CCn2cnc(COCC3CC3)c2C1 | -4.402
O=C(COCC(F)(F)C(F)F)N1CCC2(CCCN(CC3CC3)C2=O)C1 (stereo not given) | -8.945
CCc1nc2c(c(NCc3nc(-c4cccnc4)no3)n1)CCNCC2 | -4.803
CC(O)CN1CCC(CNCc2ccc(S(C)(=O)=O)cc2)CC1 (stereo not given) | -7.013

Structure (SMILES) | Percent Effect [%]
N#Cc1c(SCCN2CCCCCC2)sc2c(O)cc(O)nc12 | 100.4
CCc1ncnc2c1CCN(S(=O)(=O)CC)CC2 | 104.4
Cc1nc2n(n1)CC(NCCCc1nc(-c3cccs3)no1)CC2 (stereo not given) | -18.09
Cc1cnn(CC2CCCN2Cc2cc(=O)n3cccc(C)c3n2)c1 (stereo not given) | 6.367
O=C1N(CCO)CCCC12CCN(Cc1noc(C3CCCC3)n1)C2 (stereo not given) | -14.7
CCSc1ncccc1C(=O)NCc1ccc(N(C)C)cc1 | 103
Cc1cc(S(=O)(=O)NC(C)(C)CN)c(F)cc1F.Cl | 112.3
Cc1ncc(CN2CCC(CNS(=O)(=O)C3CC3)C2)cn1 (stereo not given) | -9.849
O=c1[nH]cnc2c1CCN(S(=O)(=O)c1cccc(OC(F)(F)F)c1)C2 | 122.9
Cc1ncsc1C(=O)NCC1CCC2(CCNCC2)CO1.Cl (stereo not given) | -19.17
Cc1cnc(N2CCCOC(CN3CCCCC3)C2)nc1 (stereo not given) | -5.032
CC(O)CC(C)(C)CNC(=O)NCc1cccc(-n2cncn2)c1 (stereo not given) | -1.907
CC(C)NC(=O)Nc1ccc(CS(C)(=O)=O)cc1 | 125.1
CCc1nc(C)sc1CN1CCc2[nH]nc(-c3ccc(F)c(F)c3)c2C1 | 80.67
O=C(O)C(F)(F)F.O=C1COC2(CCN(Cc3nccs3)CC2)CN1c1ccccc1 | 109.8
Cc1nc(CNC(=O)N2CCCC(c3ncc[nH]3)C2)sc1C (stereo not given) | -13.73
CS(=O)(=O)N1CCC[C@]2(C[C@@H](Oc3ncccc3F)CO2)C1.O=C(O)C(F)(F)F | -13.76
Cc1cc(C)nc(Nc2cncc(C3CCCN(S(C)(=O)=O)C3)n2)n1 (stereo not given) | 101.3
Cc1ccc(Oc2ncccc2CNS(=O)(=O)N2CCOCC2)cn1 | 3.348
CCNc1cc2c(nn1)CCN(C(=O)c1ccc(CNC(C)=O)o1)C2 | -5.342
CN(C)CCn1c(=O)oc2ccc(NC(=O)CC(C)(C)C)cc21 | 14.89
CCOCC1c2c(ncn2C)CCN1C(=O)c1ccoc1 (stereo not given) | 86.79
Cc1ccc(C(=O)NC2CCN(S(C)(=O)=O)CC2)c(=O)[nH]1 | 87.03
Cc1ccnc(CC(C)N(C)c2cc(CN)nc(C)n2)c1 (stereo not given) | -4.516
CC(=O)N(C)CC(=O)Nc1cnc(-n2ccnc2)nc1 | 3.406

Structure (SMILES) | Percent Effect [%]
COc1ccc(NC(=O)CCn2nc(-c3cccs3)oc2=O)cc1OC | 106
COCCN(CCOC)C(=O)c1ccn(-c2ccc3ccccn23)n1 | 3.271
COc1ccccc1CC(NC(=O)N1CCOCC1)C(C)C (stereo not given) | -8.474
c1ccc2c(Cc3nnc([C@H]4CCN(C5CCC5)C4)o3)c[nH]c2c1 | -3.783
O=C(Cc1csc(N2CCNC2=O)n1)NCC1(c2ccccc2)CC1 | 8.123
O=c1oc(-c2ccc(F)cc2)nn1CN1CCN(CC2CC2)CC1 | 89.16
CCOCC1CN(C(=O)c2cnoc2C)Cc2cn(C)nc21.O=C(O)C(F)(F)F (stereo not given) | -24.2
O=C(Cc1cccnc1)N1CCC2(CCN(CC3CCCCC3)C2)CC1.O=C(O)C(F)(F)F.O=C(O)C(F)(F)F | 8.236
O=C(NCC1CC1)[C@H]1C[C@@H]2CCN(CCc3ccccc3)C[C@H]2O1.O=C(O)C(F)(F)F | 16.57
COCCNC(=O)Cn1c(-c2ccco2)cc2cccnc21 | 97.97
CC(=O)N1CCC(Nc2cc(F)ccc2OCC2CCCO2)CC1 (stereo not given) | 103.1
Cc1cnc(N2CCCC(O)C2)nc1-c1ccnn1C (stereo not given) | -3.995
Cc1nn(C)c(N2CCOCC2)c1CNC(C)c1cccnc1 (stereo not given) | -5.13
CC(C)c1noc(C(C)N2CCC(c3nc4ccccc4[nH]3)CC2)n1 (stereo not given) | 10.92
Cn1cc(N2CCN(c3ccc(C#N)cc3F)CC2=O)cn1 | -27.57
CC(C(=O)NC1CC1)S(=O)(=O)Cc1noc(C(C)(C)C)n1 (stereo not given) | 12.74
Cc1ccncc1C(=O)N1CC[C@@]2(O)CCN(C3CCCCC3)C[C@H]2C1 | -0.1912
Cc1nnc2n1CCN(Cc1nc3ccccc3o1)C2 | 13.24
CC(=O)c1c(F)cccc1NC1CCN(S(=O)(=O)C2CC2)CC1 | 15.22
Cc1ccc(-c2nnc(CN3CC(n4cc(C)cn4)C3)o2)cc1 | 13.03
O=C(CNC(=O)C1CC1)NCC1CCCC1 | -13.86
O=C(O)C(F)(F)F.O=C(c1ccncc1)N1CC[C@H]2[C@H]1CCN2S(=O)(=O)C1CC1 | -0.5443
CCc1nc(C2CCCN2C(=O)c2nccnc2N)no1 (stereo not given) | -19.66
CN(C(=O)Cc1coc(-c2ccccc2)n1)C1(C#N)CCC1 | 4.147
Cc1nn(CC(=O)N2CCN(c3ncccn3)CC2)c(C)c1Cl | 17.26

Structure (SMILES) | Percent Effect [%]
O=C(CC1CC1)N1CCC2(CC1)CN(CCn1cccn1)C(=O)CO2 | 0.04038
CN(C)S(=O)(=O)N1C[C@@H]2CN(Cc3ccoc3)CCO[C@@H]2C1.O=C(O)C(F)(F)F | -19.85
CC(=O)N1N=C(c2ccccc2)OC1C(=O)NCCc1ccc(O)cc1 (stereo not given) | 114.8
CN(Cc1ccco1)C(=O)CN1CCCC(Cn2cncn2)C1 (stereo not given) | 5.962
CN(C)C(=O)[C@@H]1CCO[C@@H]2CCN(CCOCc3ccccc3)C[C@H]21.O=C(O)C(F)(F)F | 110
O=C(C1CCOC1)N1C[C@H]2CN(Cc3ccncc3)C(=O)[C@H]2C1.O=C(O)C(F)(F)F (stereo not given in full) | 94.79
CC(=O)N1CCN(C(=O)CCNc2snc(Cl)c2C#N)CC1 | -5.282
COCCN1CCC(CNC(=O)C2(c3cc(C)cc(C)c3)CCC2)C1 (stereo not given) | 8.369
CCn1ccnc1CN1CCC(=O)N(CC2CC2)C(C(C)C)C1 (stereo not given) | -13.21
CC(C)Oc1ccccc1C(=O)NC1CC(=O)N(CC(F)(F)F)C1 (stereo not given) | -7.447
CCC[C@H]1CN(C2CCOCC2)C[C@@H]1NC(=O)CCCn1ccnc1 | -3.438
CCN(CC)C(=O)c1cccc(Cn2nc(C)cc2C)c1 | -2.548
CC(C)(C)c1cn(CC2CCCN(c3cnc4ccccc4n3)C2)nn1 (stereo not given) | 0.2574
CC(C)Cn1ccnc1CNC(=O)NC(C)(C)c1nccs1 | 4.874
O=C(Nc1ccnc(OC2CCOC2)c1)C1CCC1 (stereo not given) | -17.8
c1cncc(-c2c[nH]c([C@@H]3COCCN3Cc3ccncc3)n2)c1 | -1.952
CC(C)n1cnc2ccc(NC(=O)CCCn3cccn3)cc2c1=O | 106
Cc1nn(C)c(Cl)c1C1CCCN1C(=O)c1ccc(C(N)=O)cn1 (stereo not given) | 118.3
COc1cc(C)ccc1C(=O)N1C[C@@H](CN(C)CCO)[C@@H](CO)C1 | -2.888
O=C(NCCc1nnc2n1CCC2)N1CCC2(CCCCC2)C1 | -5.882
c1cc(CN2CCc3c(CN4CCCC4)n[nH]c3C2)ccn1 | -1.373
Cc1nccn1-c1cc(CNC(=O)CCNC(=O)C2CCCC2)ccn1 | 5.543
O=c1c2cccnc2cnn1CC(O)c1cccc(Cl)c1 (stereo not given) | -24.01
Cc1csc(N2CCC(CCN3CCCC3=O)CC2)n1 | 99.55
CS(=O)(=O)c1ccc(-c2c[nH]c([C@@H]3COCCN3)n2)cc1 | 22.57

Reference: ChEMBL document CHEMBL3988442, “University of Dundee, Small-Polar-MMV Screening Library” (2021)
